# In publication PMC5540273 (PLoS ONE, 2017):
# How the values were obtained:
# Details in all cases: concentration: 1 μM, replicates: in singlicate; n = 1
# [1] = tested on: QSK
# [2] = tested on: RAF1
# [3] = tested on: RET
# [4] = tested on: RIOK1
# [5] = tested on: RIOK2
# [6] = tested on: RIOK3
# [7] = tested on: RIPK1
# [8] = tested on: RIPK2
# [9] = tested on: RIPK4
# [10] = tested on: RIPK5
# 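Also: KINOMEscan kinase panel screen.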
Compound,%Inh [1] [%],%Inh [2] [%],%Inh [3] [%],%Inh [4] [%],%Inh [5] [%],%Inh [6] [%],%Inh [7] [%],%Inh [8] [%],%Inh [9] [%],%Inh [10] [%]
COc1cccc(NC(=O)NC2CCN(c3ccnc(Nc4ccc(F)cc4)n3)C2)c1 (centres unmarked) [GSK1379721],3,3,0,16,0,13,29,2,17,18
COc1ccccc1-c1ccc2c(NC(=O)C3CC3)n[nH]c2n1 [SB-711239],16,38,11,20,9,0,10,33,0,0
Cn1cncc1-c1ccc2ncnc(Nc3ccc(OCc4ccccc4)cc3)c2c1 [GW320571],16,13,0,32,26,15,18,93.1,0,0
Cn1ccc2ncnc(Oc3ccc(NC(=O)Nc4ccccc4)cc3)c21,0,0,17,19,12,29,5,26,0,0
COc1cccc(-c2cc(-c3c[nH]nc3-c3ccccn3)ccn2)c1 [GW680338],17,25,21,1,3,91.4,19,27,0,5
Cl.O=C(Nc1cccc(-c2nn3ncccc3c2-c2ccnc(Nc3cccnc3)n2)c1)c1c(F)cccc1F [GSK312879],0,87,31,31,11,0,0,18,15,0
C[C@@H]1CCCCN1c1cc(-c2ccc3c(N)n[nH]c3c2)nc(N)n1 [GSK2258759],0,3,6,47,1,19,0,11,20,0
Cc1cccc(-c2nc(C)cc(Nc3ccncc3)n2)n1 [GSK257997],0,100,18,20,16,14,8,19,7,0
CS(=O)(=O)c1ccc(-c2nc3n(c2-c2ccncc2)CCC3)cc1 [SKF-105942],0,16,0,0,0,0,0,0,100,2
Cc1ccc(NC(=O)Nc2cccc(Cl)c2)cc1-c1ccc(C(=O)Nc2ccncc2)cc1 [GSK1398468],0,91.4,1,40,0,59,5,6,22,0
Cc1cccc(-c2nc(Nc3cccc(C(N)=O)c3)c3ccccc3n2)n1 [GW876019],0,17,0,50,0,26,19,0,0,0
Cl.c1ccc(-c2n[nH]cc2-c2ccnc(-c3ccc(CN4CCOCC4)cc3)c2)nc1 [GW776245],0,37,0,19,0,20,11,36,0,0
Cc1ccc(C(=O)Nc2ccc(Nc3ccnc4cc(-c5ccccn5)ccc34)cc2O)cc1.Cl [GW440146],0,8,26,14,3,81,0,52,3,0
Cl.NC(=O)c1cccc(Nc2nccc(Nc3ccc(Oc4cccc(Cl)c4)c(Cl)c3)n2)c1 [GW659008],9,0,3,37,21,23,27,95.8,72,0
Cc1csc(-c2nc(Nc3ccncc3)c3ccccc3n2)n1 [GW869640],35,0,0,38,39,1,0,52,44,34
Cc1ccc(-c2cc(-c3c[nH]nc3-c3ccccn3)ccn2)cc1 [GW684088],0,21,6,18,0,3,28,27,0,3
Clc1cc(Cl)cc(Nc2ccnc(Nc3cc(Cl)cc(Cl)c3)n2)c1 [GSK175726],0,17,10,34,91.7,35,0,41,10,6
